# Test results reported in PubChem BioAssay (NCI).
# “And” between values parts separate entries of the source, which are not always exact repeats. Identical values can stand only once. Compounds without any hit were thinned out: in the full panel of roughly 83,000, 20% have a hit.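 96-well plates, one dose, 48 hours. Percent growth reported; active if below 10.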 A number with no mark means an inactive call. The source made the active and inactive calls.
# Tested on: NCI-H23 lung
# Experiment: NCI-60 one-dose screen, 48 h (100 = growth as untreated, 0 = no growth, -100 = all killed)
# Settings: 10 µM
# Protocol: Growth inhibition of the NCI-H23 human Non-Small Cell Lung tumor cell line is measured as a screen for anti-cancer activity. Cells are grown in 96 well plates and exposed to the test compound for 48 hours. Compounds are tested at a single concentration, which is 10^-5 M for most compounds. The reported endpoint is percent growth (GI% or GIPRCNT), where numbers from 0 - 100% represent growth inhibition, and numbers from -100% - 0 represent cell death. For example, a value of 40 represents 60% growth inhibition. A value of 0 means no net growth occurred over the course of the experiment. A value of -40 indicates 40% of cells at the beginning of the experiment died by the end of the experiment. A value of -100 means all cells are dead at the end of the experiment.
# NCI-60 Human Tumor Cell Lines Screen was performed using the standard one-dose NCI protocol, which is described in more detail at https://dtp.cancer.gov/discovery_development/nci-60/default.htm.
# Compounds with GIPRCNT values below 10 were considered active. Activity score was based on GIPRCNT using the following formula: […]
# Score is 0 for GIPRCNT values of 100 or above, 50 for GIPRCNT values of 0, and 100 for GIPRCNT values of -100.
row,Compound,growth [%]
1,CS/C(=C\c1ccc(C(=O)c2ccc(C)cc2)n1C)S(C)=O (stereo not given),109

# Same assay, conditions: 10 µM unless noted
row,Compound,growth
1,COc1ccc(CCO)cc1,110%
2,CC(C)(C)C1CCC(=NO)CC1 (stereo not given),95.5%
3,N#Cc1c[nH]n2ccnc12,99.3%
4,N#Cc1c(N)nc2c(c(-c3ccc(Cl)cc3)nn2-c2ccccc2)c1C#N,93.7% [100 µM]
5,CC(NC(=O)CCl)c1ccccc1 (stereo not given),99.9%
6,S=c1nn[nH]n1C1CCCCC1,111%
7,C=CCN1C(=O)c2ccccc2C1=O,103%
8,CCOC(=O)C1=CC(=O)CC(C)(C)O1,104% and 107%
9,Cc1cnc(N)s1,97.5%
10,CC1=CC(=O)c2cccc(NC3=NCCO3)c21,100%
11,CCNCc1ccccc1,91.4%
12,CNc1ccc(Cl)cc1S(=O)(=O)c1ccccc1[N+](=O)[O-],87.9% and 98.3%
13,CN(C)C(=S)N(C)C,99.4%
14,COc1ccc(/C=C/C(=O)O)cc1OC,108% and 98.7%
15,COc1ccc2nccc(Cl)c2c1,98.4%
16,N#CC(=S)Nc1ccc(Cl)c(Cl)c1,3.93% (active)
17,COC(=O)c1nc(N)nc(C(=O)OC)c1C(=O)c1cccc2ccccc12,101%
18,CC(=O)Nc1cscc1NC(C)=O,103%
19,CCN(CC)Cc1cc2[nH]c3c4ccc(Cl)cc4ncc3c2cc1OC,68.4%

row,Compound,growth
1,O=C(c1ccccc1)C1(Br)CCCCC1,98%
2,COc1ccc(C(=O)C(O)c2ccc(OC)cc2)cc1 (stereo not given),98.4% and 92.7%
3,CCN(CC)CCNC(=O)c1ccc(NCN2C(=O)NC(c3ccccc3)(c3ccccc3)C2=O)cc1,97.1% and 103%
4,COc1ccc([N+](=O)[O-])cc1OC,98.5% and 106%
5,CCC/C(=N/NC(N)=O)c1ccco1,99.1%
6,CC1NC(C)c2ccc3ccccc3c2O1 (stereo not given),102%
7,CCCC(=O)OCC(COC(=O)CCC)OC(=O)CCC,104%
8,C#CCOC(=O)C(N)CS (stereo not given),109%
9,CCOC(=O)CN1CCC(C(=O)OCC)CC1,102%
10,CC(=O)/C(N=Nc1ccc(S(=O)(=O)c2ccc(N=N/C(C(C)=O)=C(/C)O)cc2)cc1)=C(\C)O,97.6%
11,CN(C)c1ccc(C(=N)c2ccc(N(C)C)cc2)cc1,56.4% and 41.9%
12,O=C(O)c1c2c(nc3ccccc13)Cc1ccccc1-2,96.7% and 95.7%
13,Nc1nc(-c2ccccn2)cc(-c2cc(-c3ccccn3)nc(N)n2)n1,103%
14,COCCCNC1=C(C#N)C(=O)NC(c2cccs2)S1 (stereo not given),104%
15,Cc1cc(-c2ccc(N=Nc3c(C)nn(-c4ccc(S(=O)(=O)O)cc4)c3O)c(C)c2)ccc1N=Nc1ccc(O)c(C(=O)O)c1,99.1%
16,O=[N+]([O-])c1ccc(N/N=C/C2CCCCCC2)c([N+](=O)[O-])c1,99.9%
17,CC(=O)Oc1cc(C(C)C)c(OCCN(C)C)cc1C,99.8% and 105%
18,CCCCNC(=O)c1ccccc1C,90.4%
19,O=C1Cc2ccccc2C(=O)N1,103%

# Same assay, conditions: 100 µM
row,Compound,growth [%]
1,CS/C(=C\c1ccc(C(=O)c2ccc(C)cc2)n1C)S(C)=O (stereo not given),66.2
